Results: ChEMBL document CHEMBL3433997, “St. Jude Leishmania screening dataset” (2016)

Columns and labels:
Type in all cases: functional
[1] = target: Solute carrier family 2, facilitated glucose transporter member 1 (Homo sapiens) (UniProt P11166); assay: ST_JUDE_LEISH: Cytotoxicity at 2uM final concentration against transgenic Leishmania Mexicana promastigotes LmGLUT1 that are glucose transport deficient and complemented with the human glucose transporter GLUT1. Activity is measured by DNA content using SYBR green in vitro
[2] = target: Hexose transporter 1 (Plasmodium falciparum) (UniProt O97467); assay: ST_JUDE_LEISH: Cytotoxicity at 2uM final concentration against transgenic Leishmania Mexicana promastigotes LmPfHT that are glucose transport deficient and complemented with the Plasmodium falciparum hexose transporter. Activity is measured by DNA content using SYBR green in vitro
[3] = target: Glucose transporter (Leishmania mexicana) (UniProt O61059); assay: ST_JUDE_LEISH: Cytotoxicity at 2uM final concentration against transgenic Leishmania Mexicana promastigotes LmGT2 that are glucose transport deficient and complemented with the L. Mexicana glucose transporter 2. Activity is measured by DNA content using SYBR green in vitro

Chain of Solute carrier family 2, facilitated glucose transporter member 1 (Homo sapiens) (P11166 whole entry): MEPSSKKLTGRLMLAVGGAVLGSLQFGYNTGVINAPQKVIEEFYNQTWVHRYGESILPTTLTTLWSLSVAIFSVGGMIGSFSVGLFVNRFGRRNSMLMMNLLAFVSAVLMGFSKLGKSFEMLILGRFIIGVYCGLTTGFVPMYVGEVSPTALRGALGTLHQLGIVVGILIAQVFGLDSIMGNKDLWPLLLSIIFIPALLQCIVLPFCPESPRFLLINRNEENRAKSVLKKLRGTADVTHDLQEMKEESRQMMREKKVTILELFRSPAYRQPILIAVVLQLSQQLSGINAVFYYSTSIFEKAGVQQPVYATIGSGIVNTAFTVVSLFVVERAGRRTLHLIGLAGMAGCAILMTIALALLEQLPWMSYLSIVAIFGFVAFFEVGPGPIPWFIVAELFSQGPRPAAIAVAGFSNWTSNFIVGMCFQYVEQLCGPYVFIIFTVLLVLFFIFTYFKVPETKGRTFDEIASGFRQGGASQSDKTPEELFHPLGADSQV

Row | Structure (SMILES) | inhibition [1] [%] | inhibition [2] [%] | inhibition [3] [%]
1 | COc1cc(C(=O)N2CCOC(CCN3CCC4c5ccccc5CC43)(c3ccc(Cl)c(Cl)c3)C2)cc(OC)c1OC (stereo unspecified) | 3.86 | -2.68 | 9.19
2 | CCn1c(-c2nonc2N)nc2c(-c3cc4ccccc4s3)ncc(C(=O)N3CCC(N)C3)c21 (stereo unspecified) | 82.2 | 98.3 | 10.9
3 | CCOc1cc2c(cc1OCC)C(c1cc(OC)c(O)cc1Cl)NCC2 (stereo unspecified) | 2.01 | 0.45 | 2.79
4 | Cc1nc(Nc2ccncc2)cc(-c2ccncc2)n1 | 0.59 | 4.18 | 2.92
5 | O=C(C=Cc1ccc(Cl)c(Cl)c1)NC1CCN(CCc2ccccc2)CC1 | 0.9 | 1.06 | -4.41
6 | CC(C)CNCc1ccc(-c2cccc(CNC3CCN(Cc4ccccc4)CC3)c2)cc1 | 3.21 | 3.32 | 5.23
7 | O=C(Cc1ccc[n+]([O-])c1)Nc1cccc(-c2cccc(-c3nc4cc(C(F)(F)F)ccc4[nH]3)c2)c1 | 2.28 | -0.06 | 5.03
8 | CC1(C)N=C(N)N=C(N)N1OCc1ccc2ccccc2c1 | 8.29 | 7.22 | 6.67
9 | Oc1ccc(CCNc2nc(NCc3ccccc3-c3ccc(C(F)(F)F)cc3)nc(NC3CCNCC3)n2)cc1 | 1.32 | 0.48 | 0.66
10 | c1ccc(CCNCc2ccc(-c3cccc(-c4nc5ccccc5[nH]4)c3)cc2)nc1 | 3.95 | 3.7 | 3.79
11 | Nc1ncc(-c2cccc(CCN3CCOCC3)c2)cc1-c1nc2cc(Br)ccc2[nH]1 | 14 | 9.95 | 11.8
12 | O=C(c1ccc(Cl)cc1)C1CCN(CCCOc2ccc3c(c2)CCNCC3)CC1 | 1.04 | 4.76 | 0.17
